Lassa entry inh: qHTS for Inhibitors of binding or entry into cells for Lassa Virus. hit rate 1.2% among 300,000. Potency, µM (series often up to 37.9 µM), for the others: at the highest dose activity change, negative = inhibition, actives largely listed as inhibitors. Lassa virus pseudotype entry inhibition, cell reporter; calls by dose curve; tested in HEK293 cells; also: potency is read from the fitted curve at half-maximal effect; nearly all actives have a fitted effect of over 50% in size
Vaccinia Venus: qHTS for Stage-Specific Inhibitors of Vaccinia Orthopoxvirus: Venus Reporter Primary qHTS; Vaccinia virus Venus reporter expression, fluorescence; Potency, µM (titrated, usually from 36.5 µM), for the others: at the highest dose activity change, negative = inhibition, actives largely listed as inhibitors; hit rate 0.46% among 330,000; AID 720580, 2013; calls by dose curve; tested in A549 cells; also: potency is read from the fitted curve at half-maximal effect; nearly all actives have a fitted effect of over 30% in size
MARV entry inh: qHTS for inhibitors of binding or entry into cells for Marburg Virus; Marburg virus pseudotyped entry inhibition, cell reporter; Potency, µM (series often up to 37.8 µM), without a hit: top-dose activity change, negative = inhibition, hits mostly inhibitors; hit rate 1.8% among 300,000; calls by dose curve; tested in HEK293 cells; also: potency is read from the fitted curve at half-maximal effect
HCMV inh: qHTS Assay for inhibitors of the human cytomegalovirus (HCMV); activity change, negative = inhibition, % at 57.5 µM; hit rate 4.5% among 410,000; HFF cells, HCMV-luciferase reporter, 72 h; active compounds read low; in the data active = activity change below about -60%; inconclusive = no clear call, values can overlap the other calls; inactive = above about -39%
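Inhibition of viral replication was scored as loss of reporter luminescence in HFFs infected with HCMV-luciferase (MOI 1 PFU/cell) for 72 h; compounds tested at 2 doses, normalized to buffer and Salinomycin controls.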
VACV mCherry inh: qHTS for Stage-Specific Inhibitors of Vaccinia Orthopoxvirus: mCherry Reporter Primary qHTS; hit rate 0.63% among 310,000; Potency, µM (titrated, usually from 36.5 µM), inactives show top-dose activity change, negative = inhibition, most hits filed as inhibitors; AID 720579, 2013; Vaccinia virus mCherry reporter infection, fluorescence; calls by dose curve; tested in A549 cells; also: potency is read from the fitted curve at half-maximal effect; nearly all actives have a fitted effect of over 35% in size
FMDV inh: High Throughput Screening for Foot and Mouth Disease Virus Antivirals | FMDV antiviral cell-based qHTS | Potency, µM (titrated, usually from 57.9 µM), for the others: at the highest dose activity change, negative = inhibition, hits mostly inhibitors | hit rate 1.2% among 410,000 | AID 1159524, 2015; calls by dose curve; tested in HEK293T cells; also: read-out not given here; potency is read from the fitted curve at half-maximal effect; nearly all actives have a fitted effect of over 45% in size
An asterisk follows results filed as active; i = inactive; ? = inconclusive; nt = no result given; [ ] = dose if it differs, or a comment. The list is not random: actives were taken first. Their share in the collection is about 6.5%. % is scaled to controls: 0 for no effect and ±100 for the full control effect.

SMILES	Lassa entry inh	Vaccinia Venus	MARV entry inh	HCMV inh	VACV mCherry inh	FMDV inh
COc1ccccc1CC(=O)Nc1cccc(S(=O)(=O)N2CCOCC2)c1	-8%	-10%	9%	1	-12%	-1%
O=C(NNc1ncccc1Cl)c1c(Cl)cccc1Cl	7%	-8%	0%	-67*	i	-4%
CC(C)N(C(=O)CSc1nnc(NC(=O)C2CCC2)s1)C(C)C	-17%	-10%	?	11	-21%	24%
O=C1N=C(N2CCCCC2)S/C1=C\c1ccccc1F	-26%	-21%	?	14	-24%	86%
O=C(Nc1nc2ccccc2[nH]1)c1ccc(F)cc1	6.5µM*	nt	?	74	nt	20µM*
CCc1ccccc1N(C)C(=O)c1nn(C)c2c1CSc1ccccc1-2	17%[46.1 µM]	-9%	-26%[46.1 µM]	6	-9%	26%
CC1(C)N=C(N)N=C(N)N1c1cccc(C(=O)O)c1	28%	-8%	30%	?	i	?
CCn1c(-c2ccccc2F)nc2cc(NC(C)=O)cc(C(=O)N3CCCCC3c3nccn3C)c21 (centres undefined)	nt	20%	nt	nt	19%	-1%
COc1ccc(CNC(=O)N(C)C[C@@H]2OCc3ccccc3-c3c(n(C)c4ccccc34)C(=O)N([C@@H](C)CO)C[C@@H]2C)cc1	nt	nt	nt	-24	nt	nt
COC(=O)c1ccc(C(NC(=O)OCc2ccccc2)/C(F)=C/[C@@H](C)C(=O)NCc2ccc(OC)c(OC)c2)cc1 (some centres undefined)	15µM*	?	?	-11	-23%	?
CCc1noc(-c2ccc(NC(C)c3ccccc3)c([N+](=O)[O-])c2)n1 (centres undefined)	1%[46.1 µM]	-8%	1%[46.1 µM]	20	-4%	-5%
COC(=O)C[C@H]1c2cc(C(F)(F)F)ccc2S(=O)(=O)N1C(C)C	nt	-5%	nt	nt	i	nt
CCCCOC(=O)c1ccc(NC(=O)c2ccc3c(c2)CCN3S(C)(=O)=O)cc1	4%[46.1 µM]	-7%	?	-17	-10%	35µM*
CCC=CC[C@@]1(C(=O)OC)C=C[C@@H](C)[C@H](c2ccccc2Br)N1C(=O)C(F)(F)F	nt	nt	-1%[14.2 µM]	nt	nt	nt
COc1cccc(CNC(=O)CCc2cn(Cc3ccccc3Cl)c3ccccc23)c1	-3%[46.1 µM]	-9%	nt	-22	-13%	1%
N#Cc1ccccc1-c1cncnc1NCc1cccnc1	nt	-6%	nt	nt	-7%	12%
O=[N+]([O-])c1ccc(O)c(/C=N/Nc2nc3ccccc3[nH]2)c1	3.5µM*	?	2.8µM*	-99*	8.9µM*	11%
COc1ccc(-n2nc3c(N4CCC(C(=O)NCc5cccc(C)c5)CC4)nnc(C)c3c2C)cc1	nt	nt	nt	-100*	nt	-5%
Cc1nn(-c2ccccc2)c(Cl)c1CN(C(=O)CCl)c1ccc(Cl)cc1	?	-24%	?	-99*	-1%	-4%
O=S(=O)(Nc1nc2ccccc2nc1Nc1cccc(S(=O)(=O)N2CCCCC2)c1)c1ccccc1	?	?	?	-83*	11µM*	?
Cn1nc([N+](=O)[O-])nc1Sc1nnc(-c2ccccc2)o1	-27%	-18%	?	-90*	-27%	22µM*
CN(C)CCN(Cc1ccco1)C(=O)c1cc2c(s1)-c1ccccc1OC2	nt	-9%[7.34 µM]	?	?	-15%[7.34 µM]	7%
COc1ccc(Nc2nc(N3CCCCC3)c3ccccc3n2)cc1	?	?	?	-64*	?	25µM*
CCC(=O)N1CCc2cc(S(=O)(=O)CCC(=O)Nc3ccc(Cl)c(C(F)(F)F)c3)ccc21	-1%[46.1 µM]	7.9µM*	2%[46.1 µM]	-91*	5µM*	0%
CC(C)/C=C(/C(=O)c1ccc(Cl)cc1Cl)n1cncn1	nt	-22%	nt	-10	i	35µM*
SMILES	Lassa entry inh	Vaccinia Venus	MARV entry inh	HCMV inh	VACV mCherry inh	FMDV inh
CCc1cccc(C)c1NC(=O)c1cnn(-c2ccc(OC)cc2)c1C1CCN(C(=O)OC(C)(C)C)CC1	?	-20%	nt	?	-23%	14%
Cc1ccc(C(=O)N/N=C/c2nc3ccccc3n2C)cc1	?	-26%	-22%	-66*	-18%	nt
O=C(O)c1ccc(-[n+]2c(-c3ccccc3)cc(-c3ccccc3)cc2-c2ccccc2)cc1	nt	0%	nt	6	i	2%
COc1ccccc1CN1CCCC(C(=O)c2ccccc2SC)C1 (centres undefined)	?	-20%	10µM*	-5	-13%	-21%
COc1ccc(Cl)cc1C(=O)Nc1ccc([N+](=O)[O-])cc1Cl	nt	-10%	nt	nt	-13%	nt
C/C(N)=C(/C#N)C(=O)CSc1nn(-c2ccc(Cl)cc2)c(=S)s1	nt	nt	nt	6	nt	45%
CCOC(=O)[C@H]1[C@H]2COc3ccc(OC)cc3[C@@H]2N2C(=O)c3cc(C)ccc3NC(=O)[C@@]12C	nt	-23%	nt	-62*	i	-12%
O=C(c1ccco1)N(CCC(c1ccccc1)c1ccco1)Cc1ccc(F)cc1 (centres undefined)	23µM*	nt	?	20	nt	?
COc1cc(NC(=O)CCc2c(C)nc3nc(-c4cc(OC)cc(OC)c4)nn3c2C)cc(OC)c1	4%[46.1 µM]	-13%	7%[46.1 µM]	13	-11%	-18%
CC#CCOC(=O)c1c(C)nc2sc3c(c2c1N)CC[C@@H](O)C3	nt	3.5µM*	-38%	nt	?	-10%
Cc1ccc(S(=O)(=O)N2CCN(c3nc(-c4cscn4)nc4ccccc34)CC2)cc1	nt	-23%	nt	nt	-25%	nt
Cc1ccc(-n2ncc3c(N4CCC5(CC4)OCCO5)ncnc32)c(C)c1	nt	-7%	nt	54	-2%	40µM*
CC(=O)Nc1ccc2nc(NC(=O)c3ccco3)sc2c1	nt	nt	nt	137	nt	35%
CC(C)Cc1nc(N2CCN(C(=O)c3ccco3)CC2)c(C#N)c2c1CCC2	?	-13%	?	-31	-20%	25µM*
O=C(N/N=C/c1cccs1)c1cccc(S(=O)(=O)Nc2ccc(Cl)cc2)c1	-6%	?	22%[46.1 µM]	-65*	?	25%
O=C(Nc1ccc2oc(Cc3ccc(Cl)cc3)nc2c1)c1cccnc1	?	?	?	?	-28%	nt
COc1cccc(/C=C(\C#N)c2nc3ccc(C)cc3[nH]2)c1OCC(=O)O	nt	nt	nt	28	nt	-1%
O=C1N(Cc2cccc(Cl)c2)C[C@@H]2C[C@@H](c3cccn3-c3ccccn3)N3CCC[C@@]123	?	-8%	?	-34	-11%	-29%
C=C1C=C(C(F)F)n2ncc(C(=O)NCc3ccc(OC)c(OC)c3)c2N1	nt	?	nt	nt	-13%	nt
c1ccc(CC2CCN(c3nc4ccccc4n4nnnc34)CC2)cc1	2%	-8%	16%	-102*	nt	0%
CCOc1ccc(OCc2cccc(C(=O)N3CCOCC3)c2)cc1	nt	nt	2%	153	nt	-1%

Source: PubChem BioAssay
